Consider 1 sequence from publication PMC7862700, “An all-to-all approach to the identification of sequence-specific readers for epigenetic DNA modifications on cytosine”.

Common to all, as to assay: DAPPL (digital affinity profiling via proximity ligation, sequencing); 10 mM Tris-HCl pH 7.5, 50 mM NaCl, 1 mM DTT, 4% glycerol, room temperature, 30 min; GST-TFs on glutathione beads, 16-mer random dsDNA library, 0.1% formaldehyde crosslink after washing; high values mean tight binding
Experiment [1] concerns the target T1, FEV (Homo sapiens, UniProt Q99581 1-238).
T1 sequence: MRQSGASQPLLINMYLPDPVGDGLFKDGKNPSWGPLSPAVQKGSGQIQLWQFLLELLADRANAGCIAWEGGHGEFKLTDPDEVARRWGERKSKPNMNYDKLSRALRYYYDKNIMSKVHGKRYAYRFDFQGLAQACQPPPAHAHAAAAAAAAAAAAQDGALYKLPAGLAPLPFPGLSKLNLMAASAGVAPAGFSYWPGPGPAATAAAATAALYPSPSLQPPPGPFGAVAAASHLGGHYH
The following applies: protein: recombinant; tags: N-terminal GST; dsDNA, one strand shown. Summed up:
(§1)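 Binding signal is each hexamer's read frequency for a factor divided by its frequency in the tag-only sample. The factors were GST-fused human transcription factors from yeast, captured on glutathione beads, DNA-barcoded and pooled with that sample. Pools were incubated with 200 nmole of a random double-stranded 16-mer DNA library in Tris/NaCl/DTT/glycerol buffer at room temperature for 30 min, then washed, crosslinked with 0.1% formaldehyde, proximity-ligated with BsaI/T4 ligase (1 h, 37 °C), PCR-amplified and sequenced on an Illumina NextSeq500.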

Experiment [2] deals with ETV5 (Homo sapiens, UniProt P41161 1-510). The following applies: protein: recombinant; tags: N-terminal GST; dsDNA, one strand shown. The essentials: as §1
The target of experiment [3] is HSF1 (Homo sapiens, UniProt Q00613 1-529). As to conditions: protein: recombinant; tags: N-terminal GST; chain copies: 3; dsDNA, one strand shown. Summed up:
as §1

Experiment [4] addresses T2, SPIC (Homo sapiens, UniProt Q8N5J4 1-248).
T2 sequence: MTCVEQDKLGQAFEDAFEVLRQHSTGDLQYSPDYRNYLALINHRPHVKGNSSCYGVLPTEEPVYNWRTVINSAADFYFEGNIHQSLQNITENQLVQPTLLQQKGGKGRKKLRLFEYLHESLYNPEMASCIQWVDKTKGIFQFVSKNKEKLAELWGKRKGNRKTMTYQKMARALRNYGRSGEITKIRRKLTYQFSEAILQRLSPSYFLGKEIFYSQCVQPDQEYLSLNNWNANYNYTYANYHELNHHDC
The following applies: protein: recombinant; tags: N-terminal GST; dsDNA, one strand shown. The essentials: as §1

The target in experiment [5] is ELF4 (Homo sapiens, UniProt Q99607 1-663). As to conditions: protein: recombinant; tags: N-terminal GST; dsDNA, one strand shown. Summed up:
as §1

Experiment [6] addresses T3, ELK4 (Homo sapiens, UniProt P28324-2 1-405).
T3 sequence: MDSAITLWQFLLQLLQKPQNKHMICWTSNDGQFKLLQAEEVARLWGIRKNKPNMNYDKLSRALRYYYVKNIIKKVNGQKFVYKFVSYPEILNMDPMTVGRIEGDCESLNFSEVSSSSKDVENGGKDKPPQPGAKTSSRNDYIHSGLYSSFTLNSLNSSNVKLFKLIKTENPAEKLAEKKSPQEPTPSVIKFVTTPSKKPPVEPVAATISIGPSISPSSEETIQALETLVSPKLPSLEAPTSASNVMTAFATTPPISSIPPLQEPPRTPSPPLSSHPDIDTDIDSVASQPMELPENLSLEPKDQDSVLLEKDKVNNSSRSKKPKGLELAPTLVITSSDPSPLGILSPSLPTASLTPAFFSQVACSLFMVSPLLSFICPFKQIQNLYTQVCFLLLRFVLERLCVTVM
The following applies: protein: recombinant; tags: N-terminal GST; dsDNA, one strand shown. Summed up: as §1

Experiment [7] deals with T4, ETV2 (Homo sapiens, UniProt O00321 1-342).
T4 sequence: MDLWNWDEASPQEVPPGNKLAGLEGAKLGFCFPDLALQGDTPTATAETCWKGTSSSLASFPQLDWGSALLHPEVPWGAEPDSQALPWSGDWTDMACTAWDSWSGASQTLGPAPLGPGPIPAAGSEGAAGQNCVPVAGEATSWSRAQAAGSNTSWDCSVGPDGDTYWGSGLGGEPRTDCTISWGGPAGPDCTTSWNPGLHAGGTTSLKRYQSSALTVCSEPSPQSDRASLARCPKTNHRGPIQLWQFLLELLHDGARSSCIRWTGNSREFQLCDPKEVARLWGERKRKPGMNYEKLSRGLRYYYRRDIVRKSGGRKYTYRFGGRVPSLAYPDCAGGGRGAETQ
As to conditions: protein: recombinant; tags: N-terminal GST; dsDNA, one strand shown. The essentials:
as §1

Experiment [8] deals with T5, ELF3 (Homo sapiens, UniProt P78545 1-371).
T5 sequence: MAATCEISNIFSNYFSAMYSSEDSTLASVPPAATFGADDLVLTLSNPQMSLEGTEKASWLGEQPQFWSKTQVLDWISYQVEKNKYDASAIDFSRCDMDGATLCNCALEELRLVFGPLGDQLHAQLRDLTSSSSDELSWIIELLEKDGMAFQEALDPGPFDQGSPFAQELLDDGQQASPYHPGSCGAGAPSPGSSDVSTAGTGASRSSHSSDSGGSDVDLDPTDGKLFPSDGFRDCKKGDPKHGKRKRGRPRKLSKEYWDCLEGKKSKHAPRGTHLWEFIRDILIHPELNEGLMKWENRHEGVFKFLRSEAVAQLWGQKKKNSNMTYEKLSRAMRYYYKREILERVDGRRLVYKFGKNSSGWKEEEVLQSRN
As to conditions: protein: recombinant; tags: N-terminal GST; dsDNA, one strand shown. The essentials: as §1

Experiment [9] deals with CRX (Homo sapiens, UniProt O43186 1-299). The following applies: protein: recombinant; tags: N-terminal GST; dsDNA, one strand shown. The essentials:
as §1

Experiment [10] deals with ETV1 (Homo sapiens, UniProt P50549 1-477). As to conditions: protein: recombinant; tags: N-terminal GST; dsDNA, one strand shown. Summed up:
as §1

The target in experiment [11] is T6, ERF (Homo sapiens, UniProt P50548 1-548).
T6 sequence: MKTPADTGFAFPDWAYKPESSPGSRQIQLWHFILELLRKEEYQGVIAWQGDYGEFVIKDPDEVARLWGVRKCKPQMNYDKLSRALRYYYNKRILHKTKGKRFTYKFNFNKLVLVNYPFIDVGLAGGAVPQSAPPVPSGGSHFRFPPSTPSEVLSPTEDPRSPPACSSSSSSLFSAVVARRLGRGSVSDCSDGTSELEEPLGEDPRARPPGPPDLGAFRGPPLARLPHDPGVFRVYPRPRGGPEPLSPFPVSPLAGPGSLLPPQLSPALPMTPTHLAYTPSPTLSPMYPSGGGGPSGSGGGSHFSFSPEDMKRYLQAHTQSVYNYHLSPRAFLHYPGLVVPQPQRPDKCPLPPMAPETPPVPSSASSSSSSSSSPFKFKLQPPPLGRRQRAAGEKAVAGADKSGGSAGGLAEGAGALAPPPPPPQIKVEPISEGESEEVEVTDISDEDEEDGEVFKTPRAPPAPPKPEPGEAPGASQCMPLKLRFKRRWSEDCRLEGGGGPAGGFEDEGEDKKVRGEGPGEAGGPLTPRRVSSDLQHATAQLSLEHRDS
As to conditions: protein: recombinant; tags: N-terminal GST; dsDNA, one strand shown. Summed up: as §1

Experiment [12] addresses T7, ETV3L (Homo sapiens, UniProt Q6ZN32 1-361).
T7 sequence: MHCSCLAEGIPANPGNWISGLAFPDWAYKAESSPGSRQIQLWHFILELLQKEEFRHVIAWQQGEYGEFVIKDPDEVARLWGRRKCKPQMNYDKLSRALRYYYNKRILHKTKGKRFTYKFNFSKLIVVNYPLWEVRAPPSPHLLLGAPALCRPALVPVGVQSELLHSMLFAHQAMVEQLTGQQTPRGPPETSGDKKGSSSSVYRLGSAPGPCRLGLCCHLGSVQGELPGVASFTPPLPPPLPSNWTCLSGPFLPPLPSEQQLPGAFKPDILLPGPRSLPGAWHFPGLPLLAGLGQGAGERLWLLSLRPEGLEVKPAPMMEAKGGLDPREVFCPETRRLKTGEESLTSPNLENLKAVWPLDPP
As to conditions: protein: recombinant; tags: N-terminal GST; dsDNA, one strand shown. Summed up:
as §1

The target in experiment [13] is T8, ETS2 (Homo sapiens, UniProt P15036 1-469).
T8 sequence: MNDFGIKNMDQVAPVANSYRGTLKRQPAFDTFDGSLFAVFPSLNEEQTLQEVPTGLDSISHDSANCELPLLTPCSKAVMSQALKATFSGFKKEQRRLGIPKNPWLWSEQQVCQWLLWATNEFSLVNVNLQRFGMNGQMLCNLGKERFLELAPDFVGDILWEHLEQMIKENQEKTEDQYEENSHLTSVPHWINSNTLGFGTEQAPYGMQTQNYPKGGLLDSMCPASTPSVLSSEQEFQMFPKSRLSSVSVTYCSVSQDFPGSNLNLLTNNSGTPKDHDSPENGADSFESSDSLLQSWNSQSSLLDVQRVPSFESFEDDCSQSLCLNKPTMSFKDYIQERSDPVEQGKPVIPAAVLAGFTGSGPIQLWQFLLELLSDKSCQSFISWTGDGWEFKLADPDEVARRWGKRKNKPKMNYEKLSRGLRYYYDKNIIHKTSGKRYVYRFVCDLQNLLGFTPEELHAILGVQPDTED
As to conditions: protein: recombinant; tags: N-terminal GST; dsDNA, one strand shown. Summed up:
as §1

For experiment [14], the target named is T9, SPDEF (Homo sapiens, UniProt O95238 1-335).
T9 sequence: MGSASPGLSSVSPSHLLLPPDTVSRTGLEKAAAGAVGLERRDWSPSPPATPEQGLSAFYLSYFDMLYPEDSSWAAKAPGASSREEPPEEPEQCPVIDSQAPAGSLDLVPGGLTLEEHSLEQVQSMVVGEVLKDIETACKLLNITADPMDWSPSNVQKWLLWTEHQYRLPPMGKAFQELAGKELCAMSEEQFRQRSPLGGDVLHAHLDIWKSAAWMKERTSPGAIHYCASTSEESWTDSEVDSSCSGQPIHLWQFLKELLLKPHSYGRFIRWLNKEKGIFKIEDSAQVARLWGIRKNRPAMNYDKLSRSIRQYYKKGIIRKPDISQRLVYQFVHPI
The following applies: protein: recombinant; tags: N-terminal GST; dsDNA, one strand shown. The essentials:
as §1

The target in experiment [15] is T10, ETV7 (Homo sapiens, UniProt Q9Y603 1-341).
T10 sequence: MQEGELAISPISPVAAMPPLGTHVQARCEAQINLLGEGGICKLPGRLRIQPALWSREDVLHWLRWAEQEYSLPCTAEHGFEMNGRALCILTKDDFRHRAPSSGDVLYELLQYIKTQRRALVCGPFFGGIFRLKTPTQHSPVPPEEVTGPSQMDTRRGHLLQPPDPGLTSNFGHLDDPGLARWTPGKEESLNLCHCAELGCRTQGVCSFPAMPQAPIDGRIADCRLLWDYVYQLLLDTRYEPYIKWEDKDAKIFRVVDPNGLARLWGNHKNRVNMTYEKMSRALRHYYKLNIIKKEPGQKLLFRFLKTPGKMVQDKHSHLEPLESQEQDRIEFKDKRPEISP
As to conditions: protein: recombinant; tags: N-terminal GST; dsDNA, one strand shown. Summed up: as §1

In experiment [16] the target is T11, ELF5 (Homo sapiens, UniProt Q9UKW6-2 1-255).
T11 sequence: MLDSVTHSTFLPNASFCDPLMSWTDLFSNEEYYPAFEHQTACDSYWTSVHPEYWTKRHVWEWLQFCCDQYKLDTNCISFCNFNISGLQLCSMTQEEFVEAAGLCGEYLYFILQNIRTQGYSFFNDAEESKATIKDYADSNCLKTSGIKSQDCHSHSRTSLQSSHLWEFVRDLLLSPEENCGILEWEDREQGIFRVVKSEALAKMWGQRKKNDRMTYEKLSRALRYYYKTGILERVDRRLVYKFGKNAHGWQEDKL
As to conditions: protein: recombinant; tags: N-terminal GST; dsDNA, one strand shown. Summed up:
as §1

Experiment [17] concerns the target T12, ETV3 (Homo sapiens, UniProt P41162-2 1-143).
T12 sequence: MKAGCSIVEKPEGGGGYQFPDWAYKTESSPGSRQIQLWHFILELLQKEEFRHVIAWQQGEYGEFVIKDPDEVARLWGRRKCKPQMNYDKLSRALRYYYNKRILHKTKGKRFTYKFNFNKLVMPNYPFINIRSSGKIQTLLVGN
As to conditions: protein: recombinant; tags: N-terminal GST; dsDNA, one strand shown. The essentials:
as §1

Experiment [18] has as its target ETV6 (Homo sapiens, UniProt P41212 1-452). The following applies: protein: recombinant; tags: N-terminal GST; dsDNA, one strand shown. The essentials: as §1

Sequence of ELF4 (Q99607 whole entry): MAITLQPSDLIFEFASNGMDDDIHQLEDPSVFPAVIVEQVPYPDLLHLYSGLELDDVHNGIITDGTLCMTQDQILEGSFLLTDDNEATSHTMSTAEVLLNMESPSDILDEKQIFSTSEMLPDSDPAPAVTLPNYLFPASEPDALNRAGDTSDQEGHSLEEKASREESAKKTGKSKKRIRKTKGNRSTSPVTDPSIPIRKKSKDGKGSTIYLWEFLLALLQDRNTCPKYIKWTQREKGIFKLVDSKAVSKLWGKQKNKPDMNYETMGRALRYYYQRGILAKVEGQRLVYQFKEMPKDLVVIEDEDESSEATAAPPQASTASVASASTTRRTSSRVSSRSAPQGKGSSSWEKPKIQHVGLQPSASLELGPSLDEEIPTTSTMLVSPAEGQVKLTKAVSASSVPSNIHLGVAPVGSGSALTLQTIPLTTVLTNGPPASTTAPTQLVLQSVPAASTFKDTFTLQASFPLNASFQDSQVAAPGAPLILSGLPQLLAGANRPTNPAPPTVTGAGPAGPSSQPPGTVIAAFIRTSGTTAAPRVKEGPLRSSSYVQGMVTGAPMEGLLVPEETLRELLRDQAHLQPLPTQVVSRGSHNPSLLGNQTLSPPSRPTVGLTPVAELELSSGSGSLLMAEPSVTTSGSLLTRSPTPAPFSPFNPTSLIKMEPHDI
Sequence of HSF1 (Q00613 whole entry): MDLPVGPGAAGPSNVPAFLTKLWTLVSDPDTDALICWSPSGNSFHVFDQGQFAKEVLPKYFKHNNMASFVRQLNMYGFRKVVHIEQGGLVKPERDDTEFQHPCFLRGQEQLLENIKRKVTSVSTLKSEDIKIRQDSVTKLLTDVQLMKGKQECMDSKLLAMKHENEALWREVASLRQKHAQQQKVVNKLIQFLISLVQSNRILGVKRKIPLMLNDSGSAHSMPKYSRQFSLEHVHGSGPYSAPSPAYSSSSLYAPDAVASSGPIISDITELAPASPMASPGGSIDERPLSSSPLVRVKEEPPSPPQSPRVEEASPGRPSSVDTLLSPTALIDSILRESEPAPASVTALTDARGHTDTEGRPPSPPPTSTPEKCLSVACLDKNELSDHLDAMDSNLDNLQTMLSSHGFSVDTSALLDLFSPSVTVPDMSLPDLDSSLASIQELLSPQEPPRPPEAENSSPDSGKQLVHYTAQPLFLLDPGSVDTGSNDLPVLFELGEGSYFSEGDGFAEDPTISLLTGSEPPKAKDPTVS
Sequence of CRX (O43186 whole entry): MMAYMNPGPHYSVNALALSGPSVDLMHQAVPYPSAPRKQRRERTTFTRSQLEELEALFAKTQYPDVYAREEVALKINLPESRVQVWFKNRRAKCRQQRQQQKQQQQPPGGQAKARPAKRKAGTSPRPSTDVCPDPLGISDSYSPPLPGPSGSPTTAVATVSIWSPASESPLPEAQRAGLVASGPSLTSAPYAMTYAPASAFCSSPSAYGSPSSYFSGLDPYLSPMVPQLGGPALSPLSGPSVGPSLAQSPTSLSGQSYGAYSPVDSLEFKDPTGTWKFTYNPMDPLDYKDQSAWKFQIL
Sequence of ETV1 (P50549 whole entry): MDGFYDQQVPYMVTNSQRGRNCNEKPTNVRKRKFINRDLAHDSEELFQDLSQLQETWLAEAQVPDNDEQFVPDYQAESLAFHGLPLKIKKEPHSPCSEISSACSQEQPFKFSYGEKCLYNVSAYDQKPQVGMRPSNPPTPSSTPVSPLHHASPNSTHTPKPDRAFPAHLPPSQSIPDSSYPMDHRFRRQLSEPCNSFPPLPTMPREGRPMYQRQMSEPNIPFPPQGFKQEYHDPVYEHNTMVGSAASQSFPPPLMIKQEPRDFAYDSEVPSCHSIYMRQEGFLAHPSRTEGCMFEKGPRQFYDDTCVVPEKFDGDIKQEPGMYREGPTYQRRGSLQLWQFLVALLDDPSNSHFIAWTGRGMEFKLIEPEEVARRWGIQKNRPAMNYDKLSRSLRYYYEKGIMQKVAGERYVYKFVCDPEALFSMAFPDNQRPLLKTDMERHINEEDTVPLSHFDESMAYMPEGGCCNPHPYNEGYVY
Sequence of ETV5 (P41161 whole entry): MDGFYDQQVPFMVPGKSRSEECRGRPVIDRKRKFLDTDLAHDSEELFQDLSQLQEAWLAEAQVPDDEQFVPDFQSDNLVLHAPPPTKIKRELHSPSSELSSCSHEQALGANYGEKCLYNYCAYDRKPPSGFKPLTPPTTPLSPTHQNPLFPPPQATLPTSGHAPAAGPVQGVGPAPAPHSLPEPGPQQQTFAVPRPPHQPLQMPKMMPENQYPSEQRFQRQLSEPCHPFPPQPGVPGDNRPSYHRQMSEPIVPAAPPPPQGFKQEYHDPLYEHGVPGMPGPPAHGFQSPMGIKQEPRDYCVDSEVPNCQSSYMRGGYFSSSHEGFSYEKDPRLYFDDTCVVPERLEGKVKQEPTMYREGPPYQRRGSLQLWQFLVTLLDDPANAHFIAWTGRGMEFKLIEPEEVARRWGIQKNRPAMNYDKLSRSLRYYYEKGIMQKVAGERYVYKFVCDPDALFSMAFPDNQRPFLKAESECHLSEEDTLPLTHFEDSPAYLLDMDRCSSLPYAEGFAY
Sequence of ETV6 (P41212 whole entry): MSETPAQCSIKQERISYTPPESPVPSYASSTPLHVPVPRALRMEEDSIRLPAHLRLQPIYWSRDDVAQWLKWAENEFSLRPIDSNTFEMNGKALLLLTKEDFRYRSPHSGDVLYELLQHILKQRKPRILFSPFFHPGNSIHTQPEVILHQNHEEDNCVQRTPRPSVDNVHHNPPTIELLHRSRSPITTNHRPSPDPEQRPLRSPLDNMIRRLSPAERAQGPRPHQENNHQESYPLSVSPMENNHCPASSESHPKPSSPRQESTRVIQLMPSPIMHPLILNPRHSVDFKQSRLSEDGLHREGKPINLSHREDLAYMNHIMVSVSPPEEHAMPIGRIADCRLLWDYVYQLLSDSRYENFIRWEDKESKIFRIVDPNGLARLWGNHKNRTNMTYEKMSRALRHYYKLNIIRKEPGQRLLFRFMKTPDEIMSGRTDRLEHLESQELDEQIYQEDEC

In the case of ACTATA, the binding signal is 1.29 fold enrichment (6-mer frequency, TF over GST control) in [1]; 1.33 fold enrichment (6-mer frequency, TF over GST control) in [2]; 1.26 fold enrichment (6-mer frequency, TF over GST control) in experiment [3]; 1.26 fold enrichment (6-mer frequency, TF over GST control) in [4]; 1.3 fold enrichment (6-mer frequency, TF over GST control) in experiment [5]; 1.42 fold enrichment (6-mer frequency, TF over GST control) in experiment [6]. Besides, the binding signal in [7] is 1.3 fold enrichment (6-mer frequency, TF over GST control); in experiment [8], 1.38 fold enrichment (6-mer frequency, TF over GST control); in experiment [9], 1.4 fold enrichment (6-mer frequency, TF over GST control); in experiment [10] it was 1.26 fold enrichment (6-mer frequency, TF over GST control); in experiment [11] it was 1.29 fold enrichment (6-mer frequency, TF over GST control); in [12], 1.24 fold enrichment (6-mer frequency, TF over GST control). The binding signal in experiment [13] was 1.36 fold enrichment (6-mer frequency, TF over GST control); in [14], 1.42 fold enrichment (6-mer frequency, TF over GST control); in experiment [15], 1.28 fold enrichment (6-mer frequency, TF over GST control); in [16], 1.35 fold enrichment (6-mer frequency, TF over GST control); in experiment [17], 1.33 fold enrichment (6-mer frequency, TF over GST control); in experiment [18], 1.31 fold enrichment (6-mer frequency, TF over GST control).
